# Reference: the supplement of paper PMC4466140
# What was measured:
# Assay in all cases: SPOT peptide array binding signal intensity (averaged, normalized) (arbitrary units (background-subtracted, floor 0; scale differs between SH3 domains)); higher = stronger binding of the SH3 domain to the peptide
# AgAbp1 = molecular target: AgAbp1
# How it was run: (§1)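 GST-fused SH3 domains from four yeast species were expressed in E. coli BL21(DE3), purified on glutathione Sepharose and incubated at 10 μg/ml overnight at 4°C in TBS-based blocking buffer on cellulose membranes carrying synthetic 15-mer peptides, with cysteines replaced by serines. Bound protein was detected with anti-GST antibody, an HRP anti-mouse secondary and luminol, then imaged and quantified with Genespotter. Binding signal is the normalized, background-subtracted spot intensity averaged over replicates, in arbitrary units that differ between domains.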
# AgBbc1 = molecular target: AgBbc1
# How it was run: as §1
# AgBem1-D1 = molecular target: AgBem1-D1
# How it was run: as §1
# AgBzz1-D1 = molecular target: AgBzz1-D1
# How it was run: as §1
# AgBzz1-D2 = molecular target: AgBzz1-D2
# How it was run: as §1
# AgCyk3 = molecular target: AgCyk3
# How it was run: as §1
# AgFus1 = molecular target: AgFus1
# How it was run: as §1
# AgHof1 = molecular target: AgHof1
# How it was run: as §1
# AgHse1 = molecular target: AgHse1
# How it was run: as §1
# AgLsb1 = molecular target: AgLsb1
# How it was run: as §1
# AgLsb4 = molecular target: AgLsb4
# How it was run: as §1
# AgMyo5 = molecular target: AgMyo5
# How it was run: as §1
# AgNbp2 = molecular target: AgNbp2
# How it was run: as §1
# AgRvs167 = molecular target: AgRvs167
# How it was run: as §1
# AgSho1 = molecular target: AgSho1
# How it was run: as §1
# AgSla1-D1-D2 = molecular target: AgSla1-D1-D2
# How it was run: as §1
# AgSla1-D3 = molecular target: AgSla1-D3
# How it was run: as §1
# CaAbp1-D1 = molecular target: CaAbp1-D1
# How it was run: as §1
# CaAbp1-D2 = molecular target: CaAbp1-D2
# How it was run: as §1
# CaBbc1 = molecular target: CaBbc1
# How it was run: as §1
# CaBem1-D1 = molecular target: CaBem1-D1
# How it was run: as §1
# CaBzz1-D1 = molecular target: CaBzz1-D1
# How it was run: as §1
# CaBzz1-D2 = molecular target: CaBzz1-D2
# How it was run: as §1
# CaCyk3 = molecular target: CaCyk3
# How it was run: as §1
# CaFus1 = molecular target: CaFus1
# How it was run: as §1
# CaHof1 = molecular target: CaHof1
# How it was run: as §1
# CaHse1 = molecular target: CaHse1
# How it was run: as §1
# CaLsb1 = molecular target: CaLsb1
# How it was run: as §1
# CaLsb4 = molecular target: CaLsb4
# How it was run: as §1
# CaMyo5 = molecular target: CaMyo5
# How it was run: as §1
# CaNbp2 = molecular target: CaNbp2
# How it was run: as §1
# CaRvs167 = molecular target: CaRvs167
# How it was run: as §1
# CaRvs167-3 = molecular target: CaRvs167-3
# How it was run: as §1
# CaSho1 = molecular target: CaSho1
# How it was run: as §1
# CaSla1-D1-D2 = molecular target: CaSla1-D1-D2
# How it was run: as §1
# CaSla1-D3 = molecular target: CaSla1-D3
# How it was run: as §1
# ScAbp1 = molecular target: ScAbp1
# How it was run: as §1
# ScBbc1 = molecular target: ScBbc1
# How it was run: as §1
# ScBem1-D1 = molecular target: ScBem1-D1
# How it was run: as §1
# ScBzz1-D1 = molecular target: ScBzz1-D1
# How it was run: as §1
# ScBzz1-D2 = molecular target: ScBzz1-D2
# How it was run: as §1
# ScCyk3 = molecular target: ScCyk3
# How it was run: as §1
# ScFus1 = molecular target: ScFus1
# How it was run: as §1
# ScHof1 = molecular target: ScHof1
# How it was run: as §1
# ScHse1 = molecular target: ScHse1
# How it was run: as §1
# ScLsb1 = molecular target: ScLsb1
# How it was run: as §1
# ScLsb2 = molecular target: ScLsb2
# How it was run: as §1
# ScLsb3 = molecular target: ScLsb3
# How it was run: as §1
# ScLsb4 = molecular target: ScLsb4
# How it was run: as §1
# ScMyo3 = molecular target: ScMyo3
# How it was run: as §1
# ScMyo5 = molecular target: ScMyo5
# How it was run: as §1
# ScNbp2 = molecular target: ScNbp2
# How it was run: as §1
# ScPex13 = molecular target: ScPex13
# How it was run: as §1
# ScRvs167 = molecular target: ScRvs167
# How it was run: as §1
# ScSho1 = molecular target: ScSho1
# How it was run: as §1
# ScSla1-D1-D2 = molecular target: ScSla1-D1-D2
# How it was run: as §1
# ScSla1-D3 = molecular target: ScSla1-D3
# How it was run: as §1
# SpAbp1-D1 = molecular target: SpAbp1-D1
# How it was run: as §1
# SpBbc1 = molecular target: SpBbc1
# How it was run: as §1
# SpBzz1-D1 = molecular target: SpBzz1-D1
# How it was run: as §1
# SpBzz1-D2 = molecular target: SpBzz1-D2
# How it was run: as §1
# SpCyk3 = molecular target: SpCyk3
# How it was run: as §1
# SpHof1 = molecular target: SpHof1
# How it was run: as §1
# SpHof1-2 = molecular target: SpHof1-2
# How it was run: as §1
# SpHof1-3 = molecular target: SpHof1-3
# How it was run: as §1
# SpHse1 = molecular target: SpHse1
# How it was run: as §1
# SpLsb1 = molecular target: SpLsb1
# How it was run: as §1
# SpLsb4 = molecular target: SpLsb4
# How it was run: as §1
# SpMyo1 = molecular target: SpMyo1
# How it was run: as §1
# SpNbp2 = molecular target: SpNbp2
# How it was run: as §1
# SpPex13 = molecular target: SpPex13
# How it was run: as §1
# SpRvs167 = molecular target: SpRvs167
# How it was run: as §1
# SpSla1-D1-D2 = molecular target: SpSla1-D1-D2
# How it was run: as §1
# SpSla1-D3 = molecular target: SpSla1-D3
# How it was run: as §1
binder,measurement,setting,value
GSKSGPPPRPKKPST,SPOT peptide array binding signal intensity,AgAbp1,94
same,SPOT peptide array binding signal intensity,AgBbc1,780
same,SPOT peptide array binding signal intensity,AgBem1-D1,66.5
same,SPOT peptide array binding signal intensity,AgBzz1-D1,524
same,SPOT peptide array binding signal intensity,AgBzz1-D2,102
same,SPOT peptide array binding signal intensity,AgCyk3,≤ 0
same,SPOT peptide array binding signal intensity,AgFus1,23
same,SPOT peptide array binding signal intensity,AgHof1,39.2
same,SPOT peptide array binding signal intensity,AgHse1,≤ 0
same,SPOT peptide array binding signal intensity,AgLsb1,≤ 0
same,SPOT peptide array binding signal intensity,AgLsb4,≤ 0
same,SPOT peptide array binding signal intensity,AgMyo5,0.25
same,SPOT peptide array binding signal intensity,AgNbp2,37
same,SPOT peptide array binding signal intensity,AgRvs167,≤ 0
same,SPOT peptide array binding signal intensity,AgSho1,20
same,SPOT peptide array binding signal intensity,AgSla1-D1-D2,9
same,SPOT peptide array binding signal intensity,AgSla1-D3,7.5
same,SPOT peptide array binding signal intensity,CaAbp1-D1,328
same,SPOT peptide array binding signal intensity,CaAbp1-D2,189
same,SPOT peptide array binding signal intensity,CaBbc1,825
same,SPOT peptide array binding signal intensity,CaBem1-D1,13
same,SPOT peptide array binding signal intensity,CaBzz1-D1,1530
same,SPOT peptide array binding signal intensity,CaBzz1-D2,388
same,SPOT peptide array binding signal intensity,CaCyk3,36.5
same,SPOT peptide array binding signal intensity,CaFus1,42
same,SPOT peptide array binding signal intensity,CaHof1,1.5
same,SPOT peptide array binding signal intensity,CaHse1,0.5
same,SPOT peptide array binding signal intensity,CaLsb1,0.5
same,SPOT peptide array binding signal intensity,CaLsb4,≤ 0
same,SPOT peptide array binding signal intensity,CaMyo5,0.5
same,SPOT peptide array binding signal intensity,CaNbp2,27
same,SPOT peptide array binding signal intensity,CaRvs167,≤ 0
same,SPOT peptide array binding signal intensity,CaRvs167-3,3.5
same,SPOT peptide array binding signal intensity,CaSho1,29.5
same,SPOT peptide array binding signal intensity,CaSla1-D1-D2,130
same,SPOT peptide array binding signal intensity,CaSla1-D3,230
same,SPOT peptide array binding signal intensity,ScAbp1,234
same,SPOT peptide array binding signal intensity,ScBbc1,97.8
same,SPOT peptide array binding signal intensity,ScBem1-D1,15
same,SPOT peptide array binding signal intensity,ScBzz1-D1,48.5
same,SPOT peptide array binding signal intensity,ScBzz1-D2,72
same,SPOT peptide array binding signal intensity,ScCyk3,1
same,SPOT peptide array binding signal intensity,ScFus1,6.5
same,SPOT peptide array binding signal intensity,ScHof1,1.75
same,SPOT peptide array binding signal intensity,ScHse1,13
same,SPOT peptide array binding signal intensity,ScLsb1,2.5
same,SPOT peptide array binding signal intensity,ScLsb2,0.5
same,SPOT peptide array binding signal intensity,ScLsb3,1400
same,SPOT peptide array binding signal intensity,ScLsb4,5
same,SPOT peptide array binding signal intensity,ScMyo3,5.25
same,SPOT peptide array binding signal intensity,ScMyo5,≤ 0
same,SPOT peptide array binding signal intensity,ScNbp2,51
same,SPOT peptide array binding signal intensity,ScPex13,133
same,SPOT peptide array binding signal intensity,ScRvs167,3.33
same,SPOT peptide array binding signal intensity,ScSho1,41
same,SPOT peptide array binding signal intensity,ScSla1-D1-D2,57.5
same,SPOT peptide array binding signal intensity,ScSla1-D3,28
same,SPOT peptide array binding signal intensity,SpAbp1-D1,85
same,SPOT peptide array binding signal intensity,SpBbc1,5.5
same,SPOT peptide array binding signal intensity,SpBzz1-D1,320
same,SPOT peptide array binding signal intensity,SpBzz1-D2,2
same,SPOT peptide array binding signal intensity,SpCyk3,≤ 0
same,SPOT peptide array binding signal intensity,SpHof1,1.5
same,SPOT peptide array binding signal intensity,SpHof1-2,10.5
same,SPOT peptide array binding signal intensity,SpHof1-3,25
same,SPOT peptide array binding signal intensity,SpHse1,16.2
same,SPOT peptide array binding signal intensity,SpLsb1,12.5
same,SPOT peptide array binding signal intensity,SpLsb4,332
same,SPOT peptide array binding signal intensity,SpMyo1,8
same,SPOT peptide array binding signal intensity,SpNbp2,5
same,SPOT peptide array binding signal intensity,SpPex13,7
same,SPOT peptide array binding signal intensity,SpRvs167,≤ 0
same,SPOT peptide array binding signal intensity,SpSla1-D1-D2,5
same,SPOT peptide array binding signal intensity,SpSla1-D3,1
GATNNAPTLPKRKNP,SPOT peptide array binding signal intensity,SpBzz1-D2,0.25
same,SPOT peptide array binding signal intensity,SpCyk3,≤ 0
same,SPOT peptide array binding signal intensity,SpHof1,2.75
same,SPOT peptide array binding signal intensity,SpHof1-2,0.625
same,SPOT peptide array binding signal intensity,SpHof1-3,65.5
same,SPOT peptide array binding signal intensity,SpHse1,11
same,SPOT peptide array binding signal intensity,SpLsb1,118
same,SPOT peptide array binding signal intensity,SpLsb4,6350
same,SPOT peptide array binding signal intensity,SpMyo1,≤ 0
same,SPOT peptide array binding signal intensity,SpNbp2,2
same,SPOT peptide array binding signal intensity,SpPex13,3.5
same,SPOT peptide array binding signal intensity,SpRvs167,1270
same,SPOT peptide array binding signal intensity,SpSla1-D1-D2,7
same,SPOT peptide array binding signal intensity,SpSla1-D3,15
